Source: PubChem BioAssay AID602429 (Sanford-Burnham Center for Chemical Genomics, 2012)
About 1,200 (0.33%) of roughly 360,000 compounds were called active. Cut-off read from the data, not from the text of the source: active = inhibition above about 37%; inactive = the rest. What follows is part of a selection rich in actives, with near analogues and random picks from the rest.

What follows are molecules tested against Small ubiquitin-related modifier 1 (Homo sapiens) (UniProt P63165) (assay: SUMO1 binding to interaction partners, disruption – biochemical, uHTS, primary screen (AID 602429)). Conditions: SUMO1 binding to a labelled peptide, TR-FRET, 1 h; at 20 µM; stronger effect = higher value.
Small ubiquitin-related modifier 1 (Homo sapiens), sequence (P63165 whole entry, looked up): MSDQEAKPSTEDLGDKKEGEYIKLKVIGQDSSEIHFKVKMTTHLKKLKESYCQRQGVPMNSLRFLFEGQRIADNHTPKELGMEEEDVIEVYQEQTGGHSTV

inhibition, active:
CCCn1c(N)c(C(=O)CSc2nc3ccccc3c(=O)n2-c2ccc(OC)cc2)c(=O)[nH]c1=O 46.9%
CCN1CCCC1CNC(=O)c1cc2c(=O)n(C)c3ccccc3c2n1C (stereo unspecified) 46.4%
O=[N+]([O-])c1c(NCCO)cc(Sc2nc3ccccc3s2)c2nonc12 48.4%
O=C(Nc1cccnc1)c1cc2cc(Br)ccc2oc1=O 79%
C=CC(=O)Nc1ccc(Nc2ccnc(Nc3ccc(N4CCN(C)CC4)cc3)n2)cc1 88.3%
O=C(Nc1cccc(-c2nc3ccccc3[nH]2)c1)c1ccc(C(=O)Nc2cccc(-c3nc4ccccc4[nH]3)c2)cc1 56.6%
COc1ccc(-c2nnc(-c3ccc4ccccc4c3)o2)cc1 51.9%
S=c1[nH]nc(-c2cccs2)n1/N=C/c1cn(-c2ccccc2)nc1-c1ccc(Cl)cc1 41.9%
C=C1c2c(Cl)ccc(O)c2C(O)=C2C(=O)[C@]3(O)C(O)=C(C(N)=O)C(=O)[C@@H](N(C)C)[C@@H]3[C@@H](O)C12 (stereo partly specified) 62.7%
CCCCCCC(=O)Nc1nc(C)c(-c2csc(Nc3cccc(OC)c3)n2)s1 40.2%
Oc1c(Cl)cc(Cl)c(Cl)c1Cc1c(O)c(Cl)cc(Cl)c1Cl 68.6%
Cn1c2ccccc2c(=O)c2c(=O)n(Cc3ccco3)c(COc3ccccc3)nc21 42.3%
C[C@H]([C@@H](O)[C@@H](O)[C@@H](C)C(C)(C)C)[C@H]1CC[C@H]2C3CC[C@H]4C[C@H](OS(=O)(=O)O)[C@@H](OS(=O)(=O)O)C[C@]4(C)[C@H]3CC[C@]12C (stereo partly specified) 57.1%
O=C(CSc1nc2ccccc2c(=O)[nH]1)Nc1nc(-c2ccc(Br)cc2)cs1 94.3%
Cc1ccc(C(=O)O)cc1-c1ccc(/C=C2\SC(=O)N(CC(=O)Nc3ccc4c(c3)OCO4)C2=O)o1 106%
C=CC1=C(C(=O)O)N2C(=O)[C@@H](NC(=O)/C(=N/OCC(=O)O)c3csc(N)n3)[C@H]2SC1 121%
COc1ccc(Cl)cc1NC(=O)CCS(=O)(=O)c1ccc(Br)cc1 71%
O=C(COc1coc(CN2CCN(c3ccccc3F)CC2)cc1=O)N1CCc2ccccc21 47.1%
C=Cc1ccc(C(=O)N2CCCC(CCC(=O)N3CCN(c4ccccn4)CC3)C2)cc1 (stereo unspecified) 58.2%

inhibition, inactive:
COc1ccc(OC)c(NC(=S)N2CCc3ccccc3C2)c1 0.375%
Fc1cc(Br)ccc1NC(=S)Nc1cccnc1 -2.62%
COc1ccc(C(=O)NCc2ccccc2C)cc1S(=O)(=O)NC1CCCC1 0.24%
COc1ccccc1CNC(=O)Cn1cc2c(n1)CCCC2 -1.54%
Nc1c(Cl)cc(S(N)(=O)=O)cc1S(N)(=O)=O -2.85%
CCN(CC(=O)N1CCCC1)S(=O)(=O)c1ccc(F)cc1 0.769%
COc1ccccc1NC(=O)c1cc(Cl)nnc1Cl -6.09%
O=C(Nc1cccnc1)c1ccc(Cl)cc1[N+](=O)[O-] -24.2%
CC1(C)CC(=O)C(C=NCc2cccnc2)=C(O)C1 -0.212%
COc1ccc(OCCCC(=O)Nc2nnc(C3CCCO3)s2)cc1 (stereo unspecified) 0.167%
Cc1nc([N+](=O)[O-])c(NCCCO)n1Cc1ccccc1 -1.9%
O=C(CSc1cccc[n+]1[O-])NCCCc1ccccc1 -1.78%
Cc1nnc(NC(=O)CSc2nc(C3CCCCC3)nc3ccccc23)s1 -2.49%
C/C(CC(=O)NC(C)c1ccccc1)=N\NC(N)=S (stereo unspecified) -2.76%
CC(=O)N1c2ccc(S(=O)(=O)N3CCCC(C(=O)Nc4cccc(F)c4)C3)cc2CC1C (stereo unspecified) 1.06%
CCC(CC)c1nnc(NC(=O)C2CCN(C(=O)c3ccco3)CC2)s1 0.246%
CC(=O)Nc1ccc(S(=O)(=O)N2CCC(C(=O)N[C@@H](Cc3ccccc3)C(=O)O)CC2)cc1 0.0701%
CCCc1nn(C)c2c(=O)[nH]c(-c3cc(S(N)(=O)=O)ccc3OCC)nc12 3.1%
O=C(Cn1cnc2ccccc21)N/N=C/c1ccco1 -6.39%
CC(=O)Nc1cc(-c2ccc(N3CCN(C)CC3)cc2)cn2c(-c3ccc(F)cc3)cnc12 -43.3%
CCCCCc1nnc(NC(=O)c2ccc(=O)n(C)n2)s1 -5.45%
CC(C)(C)NC(=O)C(c1ccco1)N(Cc1ccc2c(c1)OCO2)C(=O)Cn1nnc2ccccc21 (stereo unspecified) 1.87%
O=C(O)CC(CC(=O)N1CCOCC1)c1ccccc1 (stereo unspecified) 4.09%
COc1cc(C(=O)OCC(=O)NC23CC4CC(CC(C4)C2)C3)cc(OC)c1OC 5.78%
O=C(NCc1ccccc1)c1ccc(CNc2c(N3CCCC3)c(=O)c2=O)cc1 -2.77%
COc1ccc(OCc2nnc3n2N=C(c2ccccc2)C(CC(=O)O)S3)cc1 (stereo unspecified) 10.5%
CCCc1noc2c1/C(=N\O)CCC2 1.7%
CCCNC(=O)c1cc(C2CCCN(C(=O)c3ccc4c(c3)CCO4)C2)on1 (stereo unspecified) -2.48%
O=C(CCC1CCCN(C(=O)c2ccc(F)c(F)c2)C1)N1CCN(c2ccccn2)CC1 (stereo unspecified) 2.38%
O=C(Nc1cccc2c1CCCC2)c1ccc(F)cc1 -0.657%
CCn1c(O)c2ccc(C(=O)N=NC(=O)c3cccnc3)cc2c1O -19.8%
COc1ccc2c(CC(=O)Nc3nnc(C4CC4)s3)coc2c1 -1.1%
CCC(=O)c1ccc(OCC(O)CN2CCN(c3cccc(C(F)(F)F)c3)CC2)cc1 (stereo unspecified) -0.535%
O=C(O)c1ccccc1OCc1ccccc1Cl 1.06%
CC(C)C(C(=O)NCc1ccco1)N(CC1CCCO1)C(=O)CNS(=O)(=O)c1ccc(F)cc1 (stereo unspecified) 4.85%
COc1cc(CCN=Cc2ccccc2O)c([N+](=O)[O-])cc1OC -13%
COc1ccc(-c2c(-c3ccc(OC)cc3O)nc(C)nc2C(F)(F)F)cc1 3.81%
O=C(Nc1ccccc1C(=O)N1CCCCC1)c1ccco1 -3.94%
CN(CC(=O)NC1CCN(Cc2ccccc2)CC1)S(=O)(=O)c1ccc(Cl)s1 0.847%
COc1cccc(-c2cc3nc4c(c(N5CCC6(CC5)OCCO6)n3n2)CCCC4)c1 1.23%
CCCS(=O)(=O)N1CCC(C(=O)NCCCN(C)Cc2ccccc2)CC1 3.93%
NC(=S)NN=C1CCCC(C(F)(F)F)C1 (stereo unspecified) -4.43%
CCC(C(=O)N1CCOCC1)n1c(C(=O)OC)cc2occc21 (stereo unspecified) 0.0718%
Cn1c(=O)c2cc(S(=O)(=O)NCCC(=O)Nc3ccc(F)cc3F)ccc2n(C)c1=O -1.62%
COCCNC(=S)Nc1cc(S(=O)(=O)N2CCOCC2)ccc1N1CCCCC1 1.91%
O=C(Cn1cnc2c(nnn2Cc2ccc(F)cc2)c1=O)NCc1ccc2c(c1)OCO2 1.22%
CC(=O)O[C@H]1CC[C@@]2(C)[C@@H](CC[C@@H]3[C@@H]2CC[C@]2(C)[C@@H](C(C)(C)O)C[C@@H]32)C1 1.55%
CC1(C)CC(=O)C=C(c2ccc(COC(=O)c3cc(F)cc(F)c3)cc2)C1=O -22.7%
OC(COc1ccc2c(c1)CCC2)CN1CCN(c2cccc(Cl)c2)CC1 (stereo unspecified) 0.823%
Cc1ccc(NC(=O)Cn2sc3ccccc3c2=O)cc1 5.66%
CCN1C(=NCCc2cccnc2)N[C@@H](c2ccccc2)[C@H](C(=O)OC)[C@H]1C -3.87%
O=C(Nc1nnc(SCc2c(Cl)cccc2Cl)s1)C1CCCO1 (stereo unspecified) 4.7%
COc1ccc(S(=O)(=O)N2CCOCC2)c(C)c1C 0.744%
O=C(COc1coc(CN2CCN(c3ccccc3)CC2)cc1=O)N1CCc2ccccc21 -4.23%
COCCOC(=O)c1c(C)oc2cc(Br)c(OCC(N)=O)cc12 -1.35%
CCN1CCCC1CNC(=O)c1ccc2c(c1)NC(=O)/C(=C\c1ccccc1F)S2 (stereo unspecified) -60.4%
Cc1ccc(NC(=S)NC(NC(=O)Cc2cccc3ccccc23)C(Cl)(Cl)Cl)cc1 (stereo unspecified) 0.772%
O=c1c2cc([N+](=O)[O-])ccc2nc2n1CCC2 -38.3%
CCOc1ccc(NC(=O)c2ccc(NC(=O)CN3C(=O)C(=O)N(CC(C)C)C3=O)cc2)cc1 6.4%
Cc1ccc(NC(=O)Cn2cccc2C2=NC(c3ccccc3)CO2)c(C)c1 (stereo unspecified) -4.14%
O=C(CSc1nc(C2CC2)nc2ccccc12)Nc1ccc2c(c1)OCCO2 -1.95%
O=C(NCc1ccco1)C(=O)c1cn(CC(=O)N2CCCCCC2)c2ccccc12 -6.74%
O=C(COC(=O)c1cc(=O)[nH]c2ccccc12)Nc1nc(-c2cccc(Br)c2)cs1 2.92%
O=C(Nc1cc2c3c(c1)C1CCCC1CN3CC1CCCC21)c1ccc([N+](=O)[O-])cc1 (stereo unspecified) -12.8%
CCCCn1c(SCc2ncc(-c3ccccc3)o2)nc2cc(S(N)(=O)=O)ccc21 0.0839%
Cc1cc(C)n2nc(C(=O)OC(C)C(=O)c3cc(C)c(C)cc3C)nc2n1 (stereo unspecified) 1.78%
CCOC(=O)c1c(-c2cccc(N)c2)cn2ccccc12 -5.65%
